MITF act = activators of MITF-driven TRPM1 promoter activity in SK-MEL-5 cells; SK-MEL-5 TRPM1-promoter luciferase, 24 h; % of positive control, neutral wells = 0; activation, % at 12.5 µM; 300,000 tested, 0.75% active; AID 588334;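 active means mean activation of at least 80% with every replicate also reaching 80%; inconclusive means mean reaches 80% but some replicate falls short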;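 further: 0% = neutral control wells and 100% = parthenolide positive control wells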
TWEAK Fn14 block = inhibitors of TWEAK-Fn14 interaction signaling. TWEAK-stimulated Fn14 reporter cells, luciferase luminescence, 8 h. inhibition, % at 10 µM. 360,000 tested, 2% active. AID 1159606; in the data active means inhibition above about 50%
LGR2 inh = inhibitors of bursicon-induced Drosophila LGR2 receptor cAMP signaling; inhibition, % at 9.99 µM; HEK293 LGR2, CRE-luciferase, bursicon-stimulated, 4 h; 380,000 tested, 0.35% active; AID 720647;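 active means drop in luminescence signal, shown as inhibition above about 50% in the replicate tests, limit read from the data, passing the limit was not always enough; inconclusive means probably only some replicates passing the limit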;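 further: agonist challenge used bursicon conditioned medium at about half maximal strength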
EBV LMP1 NFkB = Epstein-Barr LMP1 NF-kappaB reporter inhibition; LMP1-induced NF-kappaB luciferase reporter cells, luminescence; inhibition, % at 12.5 µM; 350,000 tested, 0.69% active; in the data active means inhibition above about 41%; inconclusive means no clear call, values can overlap the other calls;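 further: 0% = neutral control wells and 100% = reference inhibitor control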
TRPM1 prom inh = MITF TRPM1 promoter inhibition in SK-MEL-5 cells. SK-MEL-5 TRPM1 promoter luciferase, 24 h. inhibition, % at 12.5 µM. 330,000 tested, 0.83% active;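 active means mean inhibition across replicates of 60% or more, whatever share of single replicates reaches that level; inconclusive means some that reach 60%, reason not given; inactive means mean inhibition across replicates below 60%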
TROY NFkB inh = inhibitors of TROY-dependent NF-kB signaling; Q293 LMP1-TROYcd NF-kB luciferase reporter, 4 h; inhibition, % at 10 µM; 360,000 tested, 0.98% active;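 active means compounds whose plate-normalised and pattern-corrected inhibition of the luciferase reporter signal at the single screening dose is 50% or more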
An asterisk follows results filed as active. Most compounds without a hit are left out; they make up all but 3% or so of the library.

For Cc1nc2ccc(NC(=O)Cc3cccs3)cc2s1 the results were MITF act 88*, TWEAK Fn14 block 1, EBV LMP1 NFkB -35, TRPM1 prom inh -86 and TROY NFkB inh 35.
Screening CN(CCC#N)C(=S)Nc1ccc(F)cc1 returned TWEAK Fn14 block -6, LGR2 inh 11, EBV LMP1 NFkB 57*, TRPM1 prom inh 6 and TROY NFkB inh 7.
Screening C[C@@H]1CN([C@@H](C)CO)C(=O)c2cc(NC(=O)c3ccccc3)ccc2O[C@@H](C)CCCCO[C@H]1CN(C)C(=O)c1ccccc1 returned LGR2 inh 1.
Screening CS(=O)(=O)c1nc([N+](=O)[O-])nn1CCCc1ccccc1 returned TWEAK Fn14 block 87*, EBV LMP1 NFkB -2, TRPM1 prom inh -1 and TROY NFkB inh 22.
Screening CC(=O)Nc1ccc(NC(=O)COC(=O)/C(=C/c2ccccc2)n2nnnc2C)cc1 returned MITF act -12, TWEAK Fn14 block 39, LGR2 inh -11, EBV LMP1 NFkB -13, TRPM1 prom inh 12 and TROY NFkB inh -6.
For CC(C)(C)c1cc(N2CCOCC2)n2ncc(-c3ccc(Cl)cc3)c2n1 the results were MITF act 35, TWEAK Fn14 block -18, LGR2 inh 1, EBV LMP1 NFkB -12, TRPM1 prom inh -36 and TROY NFkB inh -21.
For O=C(Nc1cccnc1)c1cc(-c2ccc(Cl)cc2Cl)on1 the results were MITF act 12, TWEAK Fn14 block 9, LGR2 inh -32, EBV LMP1 NFkB 2, TRPM1 prom inh -10 and TROY NFkB inh -5.
`CCC(=O)N(C)C[C@@H]1Oc2ncc(-c3ccccc3OC)cc2C(=O)N([C@H](C)CO)C[C@H]1C` gave LGR2 inh -9.
Screening C[C@@H]1CN([C@H](C)CO)C(=O)c2cccc(NC(=O)Nc3ccc(C(F)(F)F)cc3)c2O[C@H]1CN(C)C(=O)Nc1ccccc1 returned LGR2 inh 7.
COc1ccc(S(=O)(=O)Nc2ccccn2)cc1 was read as TWEAK Fn14 block 2, LGR2 inh -1, EBV LMP1 NFkB 9, TRPM1 prom inh 0 and TROY NFkB inh -11.
`CCCCc1ccc(C2C3=C(CC(C)(C)CC3=O)NC3=C2C(=O)c2ccccc23)cc1` (centres undefined) gave MITF act -14, TWEAK Fn14 block 57*, LGR2 inh 32, EBV LMP1 NFkB -16, TRPM1 prom inh 17 and TROY NFkB inh 33.
For Nc1nccc(-c2ccc(-n3cnc4ccccc43)cc2)n1 the results were MITF act 37, TWEAK Fn14 block 53*, LGR2 inh -19, EBV LMP1 NFkB 38, TRPM1 prom inh -38 and TROY NFkB inh 26.
`C[C@@H]1CCCCO[C@@H](CN(C)CC2CCCCC2)[C@H](C)CN([C@H](C)CO)C(=O)c2cc(NS(=O)(=O)c3cccs3)ccc2O1` gave LGR2 inh -6.
CCOC(=O)C1=C(C)N(C[C@@H]2CC[C@@H](Cc3ccc4cc(OC)ccc4c3)O2)C(=O)NC1c1ccc(OC)cc1 (some centres undefined) was read as MITF act -15, TWEAK Fn14 block 21, LGR2 inh 17, EBV LMP1 NFkB 10, TRPM1 prom inh 15 and TROY NFkB inh 10.
For C[C@H](CO)N1C[C@H](C)[C@H](CN(C)C(=O)Nc2cccc3ccccc23)OCCCC[C@H](C)Oc2ccc(NS(=O)(=O)c3ccc(Cl)cc3)cc2C1=O the results were LGR2 inh -11.
`C=CCOc1c(CNc2cccc(C(=O)O)c2)cccc1OCC` gave MITF act 9, TWEAK Fn14 block -31, LGR2 inh -30, EBV LMP1 NFkB 1, TRPM1 prom inh -13 and TROY NFkB inh -67.
For Cc1cc(C(=O)CSc2nnc(-c3cccs3)o2)c(C)n1-c1ccccc1 the results were MITF act -35, TWEAK Fn14 block 2, EBV LMP1 NFkB 58*, TRPM1 prom inh 39 and TROY NFkB inh -42.
For Cc1ccnc(NC(=O)Nc2ccc(F)cc2)c1 the results were MITF act 42, TWEAK Fn14 block 5, EBV LMP1 NFkB -33, TRPM1 prom inh -40 and TROY NFkB inh -21.
CCC(=O)Nc1cccc(NC(=S)NC(=O)c2cccs2)c1 was read as MITF act 86*, TWEAK Fn14 block -29, LGR2 inh -81, EBV LMP1 NFkB -16, TRPM1 prom inh -81 and TROY NFkB inh -44.
`OC(COc1ccc(CNCCc2ccc(C(F)(F)F)cc2)cc1)CN1CCCCC1` (centres undefined) gave MITF act -93, TWEAK Fn14 block -10, LGR2 inh 16, EBV LMP1 NFkB -13, TRPM1 prom inh 94* and TROY NFkB inh -5.
CO[C@H]1CN(C)C(=O)c2cc(NC(=O)c3ccno3)ccc2OC[C@@H](C)NC[C@@H]1C was read as LGR2 inh 7.

Source: PubChem BioAssay (several laboratories)
